Experimental data reported in PubChem BioAssay AID504710 (Sanford-Burnham Center for Chemical Genomics, 2011).
Calls of active or inactive are those of the source.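 Rule for the calls: active = inhibition reaching about 16% in any single replicate (limit read from the data); inactive = the rest.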

What follows are compounds tested against Hexokinase HKDC1 (Homo sapiens) (UniProt Q2TB90) (assay: HKDC1 hexokinase inhibitors, confirmation, biochemical, single concentration (AID 504710)). Details: recombinant HKDC1, G6PDH/diaphorase/resazurin fluorescence; at 20 µM; hits give high values.
Sequence of Hexokinase HKDC1 (Homo sapiens) (Q2TB90 whole entry, looked up): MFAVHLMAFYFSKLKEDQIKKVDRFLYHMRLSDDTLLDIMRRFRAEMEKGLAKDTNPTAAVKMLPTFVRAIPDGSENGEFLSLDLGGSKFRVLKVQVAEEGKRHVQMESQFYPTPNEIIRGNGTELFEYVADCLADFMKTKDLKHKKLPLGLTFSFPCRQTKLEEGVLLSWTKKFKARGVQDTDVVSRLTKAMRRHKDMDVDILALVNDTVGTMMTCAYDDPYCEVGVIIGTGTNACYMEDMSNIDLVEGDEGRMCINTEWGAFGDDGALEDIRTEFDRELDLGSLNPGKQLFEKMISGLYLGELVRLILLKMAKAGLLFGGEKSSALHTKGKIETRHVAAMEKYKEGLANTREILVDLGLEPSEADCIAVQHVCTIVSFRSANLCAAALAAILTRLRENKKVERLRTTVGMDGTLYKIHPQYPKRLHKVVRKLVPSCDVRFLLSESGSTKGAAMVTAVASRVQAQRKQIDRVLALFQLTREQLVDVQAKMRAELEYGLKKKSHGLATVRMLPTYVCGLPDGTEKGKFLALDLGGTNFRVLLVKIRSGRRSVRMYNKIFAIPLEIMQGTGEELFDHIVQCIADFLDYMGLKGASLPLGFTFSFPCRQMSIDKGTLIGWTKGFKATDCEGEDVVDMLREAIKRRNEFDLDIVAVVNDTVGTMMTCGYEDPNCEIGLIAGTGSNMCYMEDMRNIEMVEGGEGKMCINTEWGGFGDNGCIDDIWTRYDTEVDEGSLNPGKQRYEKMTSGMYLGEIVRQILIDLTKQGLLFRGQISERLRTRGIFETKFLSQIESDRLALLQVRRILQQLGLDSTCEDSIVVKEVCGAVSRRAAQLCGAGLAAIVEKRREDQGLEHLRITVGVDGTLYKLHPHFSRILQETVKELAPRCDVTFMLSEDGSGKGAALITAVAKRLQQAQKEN

inhibition, active:
Nc1ccc(S(=O)(=O)c2cc(O)c3ccccc3c2O)cc1 68.7%
O=c1c2ccccc2nc(/C=C/c2cccnc2)n1CCc1ccccc1 38.8%
N#Cc1c(SCC(=O)Nc2nc3ccc(Br)cc3s2)sc2c(O)cc(=O)[nH]c12 44.9%
O=C(/C=C/c1cccs1)Nc1scc(-c2ccccc2)c1C(=O)O 58.2%
COc1cc(NC(=O)c2cnc(N)s2)cc(C(=O)Nc2cccc(C(F)(F)F)c2)c1 41.2%
NC1=CC(=O)C(=O)c2ccccc21 48.7%
O=C(CNC(=O)c1ccc2c(c1)OCCO2)N/N=C/c1ccc(O)cc1O 18.4%
O=C1C(N2CCOCC2)=C(n2nnc3ccccc32)C(=O)c2ccccc21 54.8%
COc1ncnc2c1oc1nc(C(C)C)c3c(c12)CC(C)(C)OC3 43.5%
Cc1cccc(C)c1Nc1nnc(SCc2cn3cccc(C)c3n2)s1 54.1%
O=C1C=CC(=O)C(C2=C3C(=O)N(CCc4ccccc4)CC(=O)N3CCC2)=C1 70.9%
O=C1C(Cl)=C(NCCc2ccccc2)C(=O)c2ccccc21 59.5%
Cc1cc(C)c(S(=O)(=O)Nc2cc(SCC(=O)O)c(O)c3ccccc23)cc1C 41.5%
Oc1ccc(/C=N/Nc2ncc(Br)cn2)c(O)c1 44.6%
Cc1nc([N+](=O)[O-])c(Br)n1Cc1ccc(Cl)c(Cl)c1 53.8%
O=c1c2ccccc2nc2n1CCC2 67.1%
COC1=CC(=O)c2c(ccc3ncnc(N)c23)C1=O 87.6%
CCCc1nc2oc3c(OC)ncnc3c2c2c1COC(C)(C)C2 42.4%
CC1COCC(C)N1C1=C(Cl)C(=O)c2ccccc2C1=O (configuration not stated) 43.5%
CC(C)Nc1nnc(SCC(=O)Nc2ccc3c(c2)C(=O)c2ccccc2C3=O)s1 53.5%

inhibition, inactive:
Cc1ccc2oc(=O)c3cnn(CC(=O)N4CCCCCC4)c3c2c1 -63.5%
COCc1cc(C2C(C(=O)c3ccco3)=C(O)C(=O)N2CCOCCO)ccc1O (configuration not stated) -40.1%
Nn1cnnc1N/N=C/c1cc(Br)cc(Br)c1O -31.9%
CC(=NNC(=S)N1CC2CCC(CC2)C1)c1cccc(C)n1 -51.9%
Clc1ccc(N=c2ssnc2Cl)nc1 -79.7%
O=C(CSc1cccc2cccnc12)N/N=C/c1cccnc1 -46.6%
CC(=NNC(=S)N1CCCCC1)c1cccc(C)n1 -39.6%
O=S(=O)(NC1c2cccc3cccc(c23)C1N1CCNCC1)c1ccccc1 (configuration not stated) -94.7%
CC(=NNc1nc2ccccc2o1)c1cc2ccccc2cn1 -77.2%
CCn1c2ccccc2c2nc3cc(S(=O)(=O)N4CCOCC4)ccc3nc21 -47.4%
Nc1nc(N2CCN(c3ccccn3)CC2)nc2ccccc12 -44.1%
Fc1ccc(N=C2NN=C(c3cc(F)ccc3F)CS2)cc1 -132%
CCOC(=O)c1c(C)[nH]c(C2=NNC(=Nc3ccccc3)SC2)c1C -141%
Nc1nc(-c2cccc(Br)c2)cs1 -40.6%
COc1ccc(-c2cc(C(=O)NNC(=S)NC(=O)c3c(-c4ccccc4)noc3C)[nH]n2)cc1 -50.1%
COc1ccc(N=C2NN=C(c3ccc4c(c3)OCCO4)CS2)cc1 -33.1%
Cc1cc(C2=NNC(=Nc3ccc(S(=O)(=O)N4CCOCC4)cc3)SC2)c(C)n1C -46.6%
